Measurements published in PubChem BioAssay (NCATS).
Records with an inconclusive call do not appear. Activity calls are given as the source filed them. Unless noted, calls come from the whole dose curve; as a rule, active = well fitted curve in the direction sought with a large enough effect; inconclusive = small, poorly fitted or top-dose-only effect, or another doubt; inactive = no such curve, though single readings can be large; an effect the other way counts as inactive or inconclusive.

What was measured:
[1] = target: Ubiquitin carboxyl-terminal hydrolase 1 (Homo sapiens) (UniProt O94782); assay: Inhibitors of USP1/UAF1: Pilot qHTS (AID 504865); note: nearly all actives have a fitted effect of over 35% in size; note: potency is the fitted concentration of half-maximal effect
How it was run: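 USP1/UAF1 complex (1nM) preincubated with compound 15 min at room temperature, then Ub-Rho substrate (150nM final) added. Fluorescence read kinetically at 480/540 nm, 6 reads every 60 seconds. Buffer: 50mM HEPES pH 7.8, 0.5mM EDTA, 0.1 mg/ml BSA, 1mM TCEP, 0.01% Tween-20.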

[2] = S16 Schwann cell viability assay (CellTiter-Glo assay) (AID 624031);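 note: native untransfected S16 rat Schwann cells; cellular ATP luminescence as a viability measure; nearly all actives have a fitted effect of over 70% in size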
How it was run: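 Parental S16 cells, 24 h compound, 37 °C. ATP-luminescence viability; DMSO = 0% activity, empty wells as reference; curves classified by fit quality and efficacy.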

CP266 = assay: qHTS profiling for inhibitors of Plasmodium falciparum proliferation (AID 504749); note: nearly all actives have a fitted effect of over 60% in size; note: potency is the fitted concentration of half-maximal effect; conditions: P. falciparum in erythrocytes, SYBR Green DNA, 72 h; series mostly up to 28.7 µM
How it was run: (§1)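 P. falciparum-infected erythrocytes (0.3% parasitemia, 2.5% hematocrit) incubated with compound 72 h at 37 C, 5% CO2. Parasite DNA detected by SYBR Green after lysis, overnight at room temperature; normalised to 0.29 uM artemisinin and DMSO.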

W2 = assay: as above; conditions: P. falciparum in erythrocytes, SYBR Green DNA, 72 h; series mostly up to 28.7 µM
How it was run: as §1

[3] = target: Cytochrome P450 3A4 (Homo sapiens) (UniProt P08684); assay: qHTS Assay for Activators of Cytochrome P450 3A4 (AID 885); note: nearly all actives have a fitted effect of over 65% in size
How it was run: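 20nM CYP3A4 + 25uM Luciferin-PPXE (=KM), 200mM KPO4; cpd 10 min RT; NADPH regen, 60 min RT; stop w/ detection buffer, 20 min; luminescence. Normalized to 57 uM ketoconazole.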

[4] = Confirmation and Secondary Assay for Modulators of Hemoglobin Beta Chain Splicing at IVS2 705 locus (AID 930);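 note: HeLa cells stably expressing the EGFP-705 splicing reporter; GFP fluorescence per well restored by corrected splicing of the IVS2-705 intron in EGFP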
How it was run: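 Fluorescence gain (488 nm laser, 500-520 nm PMT) reflects restored correct splicing of a mutant IVS2-705 intron inside EGFP in stably transfected HeLa cells after 2-day compound treatment.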

[5] = S16 Schwann cell PMP22 intronic element firefly luciferase assay (AID 624032); note: nearly all actives have a fitted effect of over 30% in size; note: potency is the fitted concentration of half-maximal effect
How it was run: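 Rat S16 Schwann cells stably carrying firefly luciferase driven by a PMP22 intronic element, in 10% FBS, treated 24 h at 37 C. ONE-Glo luminescence normalized to PTC124 control and DMSO (0%); curves classed by r2, magnitude and activity.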

[6] = S16 Schwann cell PMP22 intronic element beta-lactamase assay (AID 624044; calls by dose curve; note: nearly all actives have a fitted effect of over 15% in size; note: potency is the fitted concentration of half-maximal effect); conditions: S16 rat Schwann cells, PMP22 element beta-lactamase FRET, 24 h; ratio activity, negative = inhibition: at 38.3 µM (top of the series)
How it was run: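 Rat S16 Schwann cells with beta-Lac driven by a PMP22 intronic element, compound-treated 24 h at 37 °C. LiveBLAzer FRET B/G read: 460 nm normalized to potassium clavulanate vs DMSO; 535 nm FRET as viability; concentration-effect curves classified.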

[7] = target: Cytochrome P450 3A4 (Homo sapiens) (UniProt P08684); assay: qHTS Assay for Inhibitors and Substrates of Cytochrome P450 3A4 (AID 884); note: potency is the fitted concentration of half-maximal effect; nearly all actives have a fitted effect of over 50% in size
How it was run: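 20 nM human CYP3A4 with 25 uM Luciferin-PPXE (at KM) in 200 mM KPO4, preincubated 10 min with compound; NADPH regeneration started a 60 min RT reaction. Luciferin detected by luminescence, normalized to 57 uM ketoconazole as full inhibition.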

Measured: Potency

Cytochrome P450 3A4 (Homo sapiens), sequence (P08684 whole entry, looked up): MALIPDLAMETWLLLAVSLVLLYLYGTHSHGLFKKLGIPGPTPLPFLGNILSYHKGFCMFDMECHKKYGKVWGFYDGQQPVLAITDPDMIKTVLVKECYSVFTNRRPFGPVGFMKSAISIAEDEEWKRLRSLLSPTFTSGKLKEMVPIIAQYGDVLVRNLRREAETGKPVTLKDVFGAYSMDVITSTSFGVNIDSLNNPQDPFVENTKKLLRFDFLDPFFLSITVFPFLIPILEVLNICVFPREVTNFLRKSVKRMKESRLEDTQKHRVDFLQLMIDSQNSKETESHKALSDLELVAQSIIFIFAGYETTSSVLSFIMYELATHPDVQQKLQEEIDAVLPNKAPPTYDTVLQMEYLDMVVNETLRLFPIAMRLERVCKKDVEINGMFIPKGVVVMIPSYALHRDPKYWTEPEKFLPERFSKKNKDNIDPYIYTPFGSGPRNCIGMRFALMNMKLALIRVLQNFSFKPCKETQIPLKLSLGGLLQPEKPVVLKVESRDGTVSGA
Ubiquitin carboxyl-terminal hydrolase 1 (Homo sapiens), sequence (O94782 whole entry, looked up): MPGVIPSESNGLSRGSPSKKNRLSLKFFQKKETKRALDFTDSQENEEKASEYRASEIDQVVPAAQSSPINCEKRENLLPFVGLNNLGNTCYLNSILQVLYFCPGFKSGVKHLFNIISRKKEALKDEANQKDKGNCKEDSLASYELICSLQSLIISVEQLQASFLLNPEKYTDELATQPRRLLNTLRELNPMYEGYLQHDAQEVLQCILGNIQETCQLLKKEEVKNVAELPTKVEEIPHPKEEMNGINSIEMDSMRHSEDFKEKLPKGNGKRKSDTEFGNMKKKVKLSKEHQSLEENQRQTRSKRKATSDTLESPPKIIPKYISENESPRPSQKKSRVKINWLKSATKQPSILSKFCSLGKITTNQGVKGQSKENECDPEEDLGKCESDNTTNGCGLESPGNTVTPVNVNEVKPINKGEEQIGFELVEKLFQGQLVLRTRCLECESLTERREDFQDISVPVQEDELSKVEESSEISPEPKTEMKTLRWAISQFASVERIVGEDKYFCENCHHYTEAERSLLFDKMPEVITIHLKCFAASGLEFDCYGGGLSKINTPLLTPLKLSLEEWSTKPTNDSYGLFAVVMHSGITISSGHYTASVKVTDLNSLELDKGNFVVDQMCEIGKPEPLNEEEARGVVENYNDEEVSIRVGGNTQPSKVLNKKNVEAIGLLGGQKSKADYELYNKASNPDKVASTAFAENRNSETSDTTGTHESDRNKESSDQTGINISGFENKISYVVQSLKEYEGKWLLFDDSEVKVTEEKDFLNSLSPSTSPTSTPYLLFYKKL

C=C(CC[C@@H](C)[C@H]1CCC2[C@]1(C)CC[C@]13C[C@@]14CCC(OC(=O)/C=C/c1ccc(O)c(OC)c1)C(C)(C)[C@@H]4CC[C@@]23C)C(C)C (stereo not given in full)
inactive: [1] | [2] | CP266 | W2

Nc1nc(/C(=C/CC(=O)O)C(=O)NC2C(=O)N3C(C(=O)O)=CCSC23)cs1 (stereo not given)
inactive: [3] | [4] | [2] | [5] | [6] | CP266 | W2

CCC(C(=O)C(C)C(O)C(C)CCc1ccc(C)c(O)c1C(=O)O)C1OC(CC)(C2CC[C@@](O)(CC)C(C)O2)CC1C (stereo not given in full)
inactive: [4] | [2]
active: [7] 20 µM | [5] 1.81 µM | [6] 6.3 µM | CP266 1.35 µM | W2 0.675 µM

C[N+]12CCCC[C@@H]1CCC(=C(c1cccs1)c1cccs1)C2 (stereo not given in full)
inactive: [1] | [2] | [6]
active: W2 13.5 µM

C/C(=C(/CCO)SS/C(CCO)=C(\C)N(C=O)Cc1cnc(C)nc1N)N(C=O)Cc1cnc(C)nc1N
inactive: [1] | [2] | [5] | [6] | CP266 | W2

COc1ccc(S(=O)(=O)N2c3ccc(Cl)cc3[C@](O)(c3ccccc3Cl)[C@@H]2C(=O)N2CCC[C@H]2C(N)=O)cc1OC
inactive: [3] | [1] | [2] | [6] | CP266

C=C[C@@]1(C)C[C@H](OC(=O)CSC(C)(C)CNC(=O)[C@@H](N)C(C)C)[C@@]2(C)C(C)CC[C@@]3(CCC(=O)[C@@H]32)[C@H](C)[C@H]1O (stereo not given in full)
active: [5] 0.361 µM | W2 0.269 µM
inactive: [1] | [6]

Clc1ccc(CS[C@@H](Cn2ccnc2)c2ccc(Cl)cc2Cl)cc1
inactive: [2] | [5] | [6]
active: W2 1.02 µM

O=C(O)C(O)c1ccccc1 (stereo not given)
inactive: [1] | [2] | [5] | [6] | CP266 | W2

C[C@]12CC[C@@H]3c4ccc(O)cc4C[C@@H](CCCCCCCCCS(=O)CCCC(F)(F)C(F)(F)F)C3[C@@H]1CC[C@@H]2O (stereo not given in full)
active: W2 6.75 µM
inactive: [2] | [6] | CP266

CCC(=O)O[C@]1(C(=O)CCl)[C@@H](C)CC2C3C[C@H](F)C4=CC(=O)C=CC4(C)[C@@]3(F)C(O)CC21C (stereo not given in full)
inactive: [6]
active: W2 6.01 µM

Nc1ncn(C2C[C@H](O)[C@@H](CO)O2)c(=O)n1 (stereo not given in full)
inactive: [1] | [2] | W2

Cc1cc2nc3c(=O)[nH]c(=O)nc-3n(CC(O)C(O)C(O)COP(=O)(O)O)c2cc1C (stereo not given)
active: [1] 31.6 µM
inactive: [2] | [6] | CP266

Cn1cc(C(=O)[C@@H]2CCc3[nH]cnc3C2)c2ccccc21
inactive: [1] | [5] | [6] | CP266 | W2

C[C@@H]1CC2C3CCC4=CC(=O)C=C[C@]4(C)[C@@]3(F)[C@@H](O)C[C@]2(C)[C@@]1(O)C(=O)COC(=O)c1cccc(S(=O)(=O)O)c1 (stereo not given in full)
inactive: [1] | [2] | [5] | CP266 | W2
